Records with an inconclusive call do not appear. Calls of active or inactive are those of the source. Unless noted, calls come from the whole dose curve; as a rule, active = well fitted curve in the direction sought with a large enough effect; inconclusive = small, poorly fitted or top-dose-only effect, or another doubt; inactive = no such curve, though single readings can be large; an effect the other way counts as inactive or inconclusive.
Key:
[1] = target: Lysosomal acid glucosylceramidase (Homo sapiens) (UniProt P04062); test: Glucocerebrosidase-p2 (AID 348; in the data active = potency below about 10 µM; note: potency is the fitted concentration of half-maximal effect); settings: purified GBA, blue fluorogenic substrate, 40 min
Summary of the method: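 Normal human glucocerebrosidase (0.2 nM) with blue fluorogenic substrate (80 uM final) in citrate/phosphate pH 5.9 with 10mM sodium taurocholate, 0.01% tween-20; 40 min RT, NaOH/glycine stop; fluorescence Ex 365/Em 440; AC50 from a titration from 0.6 nM upwards.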

[2] = AP1 Signaling Pathway (AID 357; active = well fitted curve in either direction with a large enough effect, not every such curve was filed as active;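 note: ME-180 reporter cells stimulated with EGF at its EC50 level; % is set by controls: 0 for no effect and ±100 for the full control effect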); settings: ME-180 AP-1-bla reporter, EGF-induced, beta-lactamase ratio, 5 h; at 7.69 µM (top of the series) unless noted
Summary of the method: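 Cells are seeded overnight, exposed to compound titrations and an EC50 level of EGF for 5 hours at 37 °C, then loaded with CCF4 dye for 2.5 hours. Beta-lactamase activity under the AP-1 element is read as a blue/green ratio.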

[3] = NFAT Signaling Pathway (AID 444; active = well fitted curve in either direction with a large enough effect, not every such curve was filed as active;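 note: carbachol stimulus at about its EC50 of 1 µM final; % is set by controls: 0 for no effect and ±100 for the full control effect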); settings: Jurkat NFAT-bla M1, carbachol, beta-lactamase ratio, 5 h; at 7.69 µM (top of the series) unless noted
Summary of the method: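 Jurkat cells with NFAT-driven β-lactamase reporter and co-expressed M1 receptor, stimulated with carbachol (final 1 uM, ~EC50), compound titration, 5 h at 37 °C. CCF4 loaded 1 h at RT; 460/530 nm ratio gave %activity and AC50.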

[4] = Stat Signaling Pathway (AID 446; active = well fitted curve in either direction with a large enough effect, not every such curve was filed as active;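 note: ME-180 cervical cancer cells given 40 pM IL-6 alongside compound; SIE-controlled beta-lactamase reporter measured as 460/530 nm FRET emission ratio; % is set by controls: 0 for no effect and ±100 for the full control effect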); settings: ME-180 (cervical carcinoma) SIE beta-lactamase reporter, IL-6 stimulated, 5 h; series mostly up to 7.69 µM
Summary of the method: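 Compound effects on IL-6-induced STAT reporter activity were measured in ME-180 cells. After overnight culture, cells were co-treated with 40 pM IL-6 for 5 hrs before beta-lactamase substrate loading at room temperature.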

[5] = target: Glucocorticoid receptor (Homo sapiens) (UniProt P04150); test: GR-GFP Redistribution (AID 450;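 active = compounds whose dose series gives a full or clear partial fitted curve of increased nuclear translocation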; note: potency is the fitted concentration of half-maximal effect); settings: U2OS GR-GFP nuclear translocation, laser cytometry, 2 h
[6] = target: Glucocorticoid receptor (Homo sapiens) (UniProt P04150); test: GR-EFC Redistribution (AID 451; calls by dose curve; note: potency is the fitted concentration of half-maximal effect); settings: CHO-K1 GR-EFC translocation, beta-gal luminescence, 2 h
Summary of the method: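 CHO-K1 cells expressing nuclear EA and GR-ED fragments of b-gal; compounds titrated up to 46 uM final, 2 h at 37 C. GR nuclear translocation read as complemented b-gal luminescence after 1 h RT detection.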

[7] = target: Mitogen-activated protein kinase 10 (Mus musculus) (UniProt Q61831); test: JNK3 AlphaScreen Assay (AID 530; active = well fitted curve in either direction with a large enough effect, not every such curve was filed as active;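 note: kinase came from lysate of stimulated human HepG2 cells; signal reports phosphorylation of biotinylated GST-cJun 1-79 at Ser73 with 10 µM ATP; % is set by controls: 0 for no effect and ±100 for the full control effect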); settings: JNK3 lysate, c-Jun phosphorylation; series mostly up to 57.1 µM
Summary of the method: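 Activity was read by AlphaScreen after JNK3-containing HepG2 lysate (cytokine pre-activated) phosphorylated biotinylated GST-cJun with 10 uM ATP at room temperature. Phospho-Ser73 cJun antibody with Protein-A acceptor beads provided detection.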

[8] = Viability counterscreen for antagonist of constitutive androstane receptor (CAR) against the NCATS DSHEA and TCM libraries (AID 1794837); settings: CAR reporter cell line viability counterscreen, qHTS; series mostly up to 40 µM;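 note: compound exposure lasted 24 h before viability reading; 0% is about no effect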
Summary of the method: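 Cell viability, CellTiter-Fluor, Ex/Em 405/540 nm, 1 h at 37C. HepG2-CYP2B6-hCAR, 2,500 cells/well; cpds + CITCO 48 uM final (antagonist mode), 24 h, 37C/5% CO2.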

[9] = Viability counterscreen for agonist of constitutive androstane receptor (CAR) against the NCATS DSHEA and TCM libraries (AID 1794838); settings: HepG2 cell viability counterscreen, CAR agonist assay, co-treated with 0.75 µM CAR antagonist; series mostly up to 40 µM; note: 0% is about no effect
Summary of the method: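 Viability by CellTiter-Fluor fluorescence, 405/540 nm, after 1 h at 37C. HepG2-CYP2B6-hCAR cells were exposed 24 h to test substances in presence of 0.75 uM PK11195 (final).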

[10] = target: Nuclear receptor subfamily 1 group I member 3 (Homo sapiens) (UniProt Q14994); test: Primary qHTS for agonist of constitutive androstane receptor (CAR) against the NCATS DSHEA and TCM libraries (AID 1794839); settings: CAR agonist reporter cells, qHTS luminescence, CAR antagonist co-added at 0.75 µM; series mostly up to 40 µM;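 note: HepG2 cells expressing human CAR with a CYP2B6 reporter plus PK11195 antagonist; 0% is about no effect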
Summary of the method: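 Luminescence from ONE-Glo luciferase was the agonist read-out in HepG2-CYP2B6-hCAR cells exposed 24 h to test substances. Wells also held the CAR antagonist PK11195 at 0.75 µM final. Viability was by CellTiter-Fluor fluorescence.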

[11] = HepG2 viability counterscreen (readout 2: ATP content) against the NCATS DSHEA and TCM libraries (AID 1794840); settings: ATP content luminescence; series mostly up to 27.3 µM; note: 0% is about no effect
Summary of the method: (§1)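 1,000 HepG2 cells/well, 4 h attach; compounds ~24 h, 37C/5% CO2. Readout 1: GF-AFC 25 uM final, 30 min, fluorescence 380/510 nm. Readout 2: CellTiter-Glo, 30 min RT, luminescence.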

[12] = HepG2 viability counterscreen (readout 1: protease activity) against the NCATS DSHEA and TCM libraries (AID 1794841); settings: qHTS concentration series; series mostly up to 27.3 µM;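 note: cells exposed to compounds for about 24 h before the protease read; 0% is about no effect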
Summary of the method: as §1

[13] = target: Cytochrome P450 2D6 (Homo sapiens) (UniProt P10635); test: qHTS for inhibitors of CYP2D6 against the NCATS DSHEA and TCM libraries (AID 1919972); settings: CYP2D6 enzymatic inhibition, luminescence qHTS; series mostly up to 34.1 µM; note: % is set by controls: 0 for no effect and ±100 for the full control effect
Summary of the method: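 CYP2D6 enzyme with pro-luciferin substrate in manufacturer buffer (typically 100 mM KPO4), preincubated 15 min RT with substances (most at 19.5 nM upward); NADPH regeneration system (1x) started 30–45 min RT reaction; P450-Glo luminescence read after 30 min; quinidine as intraplate control.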

[14] = KB-3-1 P-gp reporter qHTS against the NCATS DSHEA and TCM libraries (AID 1919975); settings: KB-3-1 parental cells, CellTiter-Glo luminescence viability, 72 h; series mostly up to 26.1 µM; note: 0% is about no effect
Summary of the method: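 CellTiter-Glo luminescence viability readout; KB-3-1 parental cells, 500/well, attached ~4 h, then compound for ~72 h, 37C, 5% CO2. Bortezomib intraplate control.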

[15] = qHTS Counterscreen for compound interference against the NCATS DSHEA and TCM libraries (AID 1919978); settings: firefly luciferase detection reagent interference, luminescence;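 note: compounds preincubated with 1 µM D-luciferin or buffer before detection reagent; % of control where 0% means no effect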
Summary of the method: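 Luminescence counterscreen for detection-kit interference: compounds at 19.5 nM–39.8 uM final, 15 min RT with 1 uM D-luciferin or buffer only; detection reagent added, 30 min RT, then read.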

[16] = Dual reporter qHTS for agonist of Pregnane X Receptor (hPXR) against the NCATS DSHEA and TCM libraries: Fluorescence readout (AID 1920058); settings: PXR dual reporter cells; series mostly up to 40 µM; note: 0% is about no effect
Summary of the method: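 Cells were plated at 2000 per well and allowed to attach for 5 h. Test substances were pinned in and incubated roughly 24 h. CellTiter-Fluor was then added and fluorescence measured after 1 h.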

[17] = target: Nuclear receptor subfamily 1 group I member 2 (Homo sapiens) (UniProt O75469); test: Dual reporter qHTS for agonist of Pregnane X Receptor (hPXR) against the NCATS DSHEA and TCM libraries: Luminescence readout (AID 1920059); settings: hPXR dual reporter cells, luciferase luminescence agonist; series mostly up to 40 µM; note: 0% is about no effect
Summary of the method: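 hPXR-Luc HepG2 cells, 2000/well in 5% charcoal-stripped FBS medium, attached 5 h, then exposed 24 h at 37C to compounds. Viability by CellTiter-Fluor, then luciferase luminescence with ONE-Glo.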

[18] = target: Nuclear receptor subfamily 1 group I member 2 (Homo sapiens) (UniProt O75469); test: Dual reporter qHTS for antagonist of Pregnane X Receptor (hPXR) against the NCATS DSHEA and TCM libraries: Luminescence Readout (AID 1920060); settings: hPXR dual reporter cells, luciferase luminescence, antagonist mode; series mostly up to 40 µM;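 note: HepG2 cells carrying hPXR luciferase reporter stimulated with rifampicin at 2 µM; 0% is about no effect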
Summary of the method: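 Antagonist mode: rifampicin 2 uM final co-added with compounds to hPXR-LucHepG2 cells for 24 h at 37C. Viability by CellTiter-Fluor, Ex/Em 405/540 nm, 1 h; reporter by ONE-Glo luminescence.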

[19] = target: Ubiquitin carboxyl-terminal hydrolase 1 (Homo sapiens) (UniProt O94782); test: Inhibitors of USP1/UAF1: Pilot qHTS (AID 504865); settings: purified USP1/UAF1, Ub-rhodamine cleavage fluorescence; series mostly up to 54.9 µM;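 note: rhodamine fluorescence freed from ubiquitin-rhodamine substrate followed over time; top concentration of the series differs between compounds; % is set by controls: 0 for no effect and ±100 for the full control effect; nearly all actives have a fitted effect of over 35% in size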
Summary of the method: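 1nM USP1/UAF1 + cpd, 15 min RT; start w/ Ub-Rho 150nM final; kinetic FL 480/540 nm, 6 reads q60 s. Buffer 50mM HEPES pH 7.8, 0.5mM EDTA, 1mM TCEP, 0.01% Tween-20, 0.1 mg/ml BSA.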

[20] = target: 3',5'-cyclic-AMP phosphodiesterase 4B (Homo sapiens) (UniProt Q07343); test: qHTS Assay for Inhibitors of PDE-IV (AID 607; active = well fitted activation curve with a large enough effect in the main read-out, with a control signal flat, not every such curve was filed as active; note: % of control where 0% means no effect); settings: HEK293 ACTOne CNG channel cells, membrane potential fluorescence; series mostly up to 22.9 µM
Summary of the method: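 ACTOne HEK293 cells carry a modified cAMP-gated CNG channel and express endogenous PDE4; plated 1000 cells/well, compounds up to 22.9 uM final. Membrane-potential dye fluorescence (ex 535/em 590) was read; parental cells received 10 uM forskolin + 100 uM RO 20-1724.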

Sequence of Nuclear receptor subfamily 1 group I member 3 (Homo sapiens) (Q14994 whole entry, looked up): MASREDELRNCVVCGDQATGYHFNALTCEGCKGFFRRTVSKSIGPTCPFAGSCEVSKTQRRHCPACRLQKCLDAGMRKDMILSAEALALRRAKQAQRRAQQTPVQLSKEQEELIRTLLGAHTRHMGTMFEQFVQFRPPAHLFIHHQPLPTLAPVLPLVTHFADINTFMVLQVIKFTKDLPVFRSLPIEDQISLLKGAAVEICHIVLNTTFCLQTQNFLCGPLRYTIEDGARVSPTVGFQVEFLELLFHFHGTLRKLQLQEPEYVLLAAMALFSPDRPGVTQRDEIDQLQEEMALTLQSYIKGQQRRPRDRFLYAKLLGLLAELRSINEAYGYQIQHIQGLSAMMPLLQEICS
Sequence of Glucocorticoid receptor (Homo sapiens) (P04150 whole entry, looked up, the tested form may be a part): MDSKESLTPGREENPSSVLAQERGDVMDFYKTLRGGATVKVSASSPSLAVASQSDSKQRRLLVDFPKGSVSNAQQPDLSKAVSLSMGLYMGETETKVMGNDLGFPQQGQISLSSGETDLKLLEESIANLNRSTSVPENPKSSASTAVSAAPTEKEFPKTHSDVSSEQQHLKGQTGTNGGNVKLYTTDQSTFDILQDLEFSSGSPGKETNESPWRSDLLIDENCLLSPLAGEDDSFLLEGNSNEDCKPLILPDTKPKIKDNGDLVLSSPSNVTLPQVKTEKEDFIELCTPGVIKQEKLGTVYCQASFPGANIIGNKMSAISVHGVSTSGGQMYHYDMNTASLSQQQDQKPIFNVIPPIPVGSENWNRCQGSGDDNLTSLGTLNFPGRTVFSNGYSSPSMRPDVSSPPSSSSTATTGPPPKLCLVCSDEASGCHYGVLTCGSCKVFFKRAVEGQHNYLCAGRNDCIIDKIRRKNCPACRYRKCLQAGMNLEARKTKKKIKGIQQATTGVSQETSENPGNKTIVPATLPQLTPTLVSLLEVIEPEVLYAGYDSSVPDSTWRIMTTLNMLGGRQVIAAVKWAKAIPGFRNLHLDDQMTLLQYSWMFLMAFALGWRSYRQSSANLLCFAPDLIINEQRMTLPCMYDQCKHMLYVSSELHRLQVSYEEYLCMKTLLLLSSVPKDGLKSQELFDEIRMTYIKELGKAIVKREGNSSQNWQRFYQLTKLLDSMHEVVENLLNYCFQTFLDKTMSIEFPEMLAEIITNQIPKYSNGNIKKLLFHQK
Sequence of Cytochrome P450 2D6 (Homo sapiens) (P10635 whole entry, looked up): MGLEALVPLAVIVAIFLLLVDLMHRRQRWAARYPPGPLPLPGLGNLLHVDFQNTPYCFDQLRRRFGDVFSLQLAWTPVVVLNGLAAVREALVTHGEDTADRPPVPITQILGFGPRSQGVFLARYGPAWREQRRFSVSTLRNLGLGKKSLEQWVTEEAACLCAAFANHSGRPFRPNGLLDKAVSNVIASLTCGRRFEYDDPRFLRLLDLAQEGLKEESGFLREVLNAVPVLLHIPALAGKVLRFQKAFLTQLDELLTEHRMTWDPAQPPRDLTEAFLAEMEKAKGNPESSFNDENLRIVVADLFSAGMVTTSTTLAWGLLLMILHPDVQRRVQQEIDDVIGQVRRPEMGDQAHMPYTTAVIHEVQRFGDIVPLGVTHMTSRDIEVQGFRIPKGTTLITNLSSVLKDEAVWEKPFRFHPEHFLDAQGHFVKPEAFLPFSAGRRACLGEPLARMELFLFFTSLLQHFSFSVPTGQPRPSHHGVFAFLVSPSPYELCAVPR
Sequence of Nuclear receptor subfamily 1 group I member 2 (Homo sapiens) (O75469 whole entry, looked up): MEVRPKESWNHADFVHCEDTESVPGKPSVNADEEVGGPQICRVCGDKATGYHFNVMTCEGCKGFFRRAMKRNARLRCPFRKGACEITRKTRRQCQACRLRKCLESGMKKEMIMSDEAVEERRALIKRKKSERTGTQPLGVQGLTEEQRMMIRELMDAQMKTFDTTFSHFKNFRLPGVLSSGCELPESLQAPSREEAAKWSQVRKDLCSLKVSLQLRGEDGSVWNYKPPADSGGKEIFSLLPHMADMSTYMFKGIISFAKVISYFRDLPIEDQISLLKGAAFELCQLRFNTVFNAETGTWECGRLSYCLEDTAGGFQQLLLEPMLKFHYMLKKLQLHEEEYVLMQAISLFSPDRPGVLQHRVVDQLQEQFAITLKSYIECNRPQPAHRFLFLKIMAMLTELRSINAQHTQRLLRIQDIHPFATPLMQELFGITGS
Sequence of Ubiquitin carboxyl-terminal hydrolase 1 (Homo sapiens) (O94782 whole entry, looked up): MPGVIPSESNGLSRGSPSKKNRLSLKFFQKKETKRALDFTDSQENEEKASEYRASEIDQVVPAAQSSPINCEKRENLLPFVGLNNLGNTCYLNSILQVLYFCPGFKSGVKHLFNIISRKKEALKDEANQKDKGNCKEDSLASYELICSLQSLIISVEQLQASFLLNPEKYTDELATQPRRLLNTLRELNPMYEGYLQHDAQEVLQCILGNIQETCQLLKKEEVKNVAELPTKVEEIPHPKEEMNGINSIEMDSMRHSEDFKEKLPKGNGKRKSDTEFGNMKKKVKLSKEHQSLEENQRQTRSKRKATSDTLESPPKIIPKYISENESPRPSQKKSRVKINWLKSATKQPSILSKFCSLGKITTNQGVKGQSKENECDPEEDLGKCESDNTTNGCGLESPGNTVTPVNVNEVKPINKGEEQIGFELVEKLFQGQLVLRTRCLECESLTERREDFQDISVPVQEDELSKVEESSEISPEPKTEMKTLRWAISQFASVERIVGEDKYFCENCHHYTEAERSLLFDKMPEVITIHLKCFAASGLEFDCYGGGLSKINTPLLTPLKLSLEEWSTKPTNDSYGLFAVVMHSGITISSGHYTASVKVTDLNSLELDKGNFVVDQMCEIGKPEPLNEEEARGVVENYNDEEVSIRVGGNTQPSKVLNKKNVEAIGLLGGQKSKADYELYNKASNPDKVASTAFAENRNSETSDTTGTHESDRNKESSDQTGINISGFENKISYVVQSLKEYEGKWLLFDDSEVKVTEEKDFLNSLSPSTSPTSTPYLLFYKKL
Sequence of Lysosomal acid glucosylceramidase (Homo sapiens) (P04062 whole entry, looked up): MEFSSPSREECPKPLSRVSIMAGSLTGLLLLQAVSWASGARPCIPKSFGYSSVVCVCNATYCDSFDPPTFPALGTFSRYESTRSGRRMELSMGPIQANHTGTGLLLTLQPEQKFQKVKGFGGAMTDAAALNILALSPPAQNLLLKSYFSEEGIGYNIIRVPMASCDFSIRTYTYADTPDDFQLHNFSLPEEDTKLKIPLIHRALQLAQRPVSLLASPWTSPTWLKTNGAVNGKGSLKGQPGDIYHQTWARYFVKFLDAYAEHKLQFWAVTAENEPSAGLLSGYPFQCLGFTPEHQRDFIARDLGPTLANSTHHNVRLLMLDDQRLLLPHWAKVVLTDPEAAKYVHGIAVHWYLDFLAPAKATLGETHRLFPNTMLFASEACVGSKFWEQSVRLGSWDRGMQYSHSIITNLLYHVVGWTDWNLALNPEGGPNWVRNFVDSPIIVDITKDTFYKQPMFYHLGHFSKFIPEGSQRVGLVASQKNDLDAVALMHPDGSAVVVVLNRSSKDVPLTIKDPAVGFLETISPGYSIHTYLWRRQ
Sequence of 3',5'-cyclic-AMP phosphodiesterase 4B (Homo sapiens) (Q07343 whole entry, looked up): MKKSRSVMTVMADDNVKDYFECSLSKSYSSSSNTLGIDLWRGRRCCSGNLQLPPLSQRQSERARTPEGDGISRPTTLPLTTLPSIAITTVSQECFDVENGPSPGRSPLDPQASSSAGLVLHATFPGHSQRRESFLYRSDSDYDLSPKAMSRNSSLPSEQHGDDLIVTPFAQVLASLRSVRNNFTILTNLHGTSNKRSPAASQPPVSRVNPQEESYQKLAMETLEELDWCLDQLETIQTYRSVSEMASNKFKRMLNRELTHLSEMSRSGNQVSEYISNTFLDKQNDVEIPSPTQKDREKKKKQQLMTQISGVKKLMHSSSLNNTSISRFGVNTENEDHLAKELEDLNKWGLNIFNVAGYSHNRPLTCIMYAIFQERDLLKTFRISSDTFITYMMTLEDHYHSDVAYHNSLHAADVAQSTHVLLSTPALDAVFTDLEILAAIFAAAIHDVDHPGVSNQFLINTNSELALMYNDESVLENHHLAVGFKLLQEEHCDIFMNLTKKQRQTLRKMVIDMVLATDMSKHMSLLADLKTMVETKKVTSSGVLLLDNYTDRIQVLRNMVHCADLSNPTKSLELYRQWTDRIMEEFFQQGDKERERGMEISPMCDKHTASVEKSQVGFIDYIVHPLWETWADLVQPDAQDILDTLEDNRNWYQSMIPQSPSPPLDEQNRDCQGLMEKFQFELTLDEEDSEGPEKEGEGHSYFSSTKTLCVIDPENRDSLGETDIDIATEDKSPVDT

Cc1noc(C)c1-c1nc(N2CCN(C)CC2)c2ccccc2n1
inactive: Potency [1] > 11.4 µM | activity change, negative = inhibition [2] 28.9% | activity change, negative = inhibition [3] -5.52% | outcome [4] | Potency [5] > 46 µM | Potency [6] > 46 µM | Potency [7]

CC/C=C\C/C=C\C/C=C\C/C=C\CCCCC(=O)O
inactive: viability change, negative = cytotoxic [8] -11.8% [at 5 µM] | activity change, negative = cytotoxicity [9] -13.9% [at 5 µM] | activation [10] -23.1% [at 5 µM] | activity change, negative = cytotoxic [11] -8.49% [at 3.42 µM] | activity change, negative = inhibition [12] -7.13% [at 3.42 µM] | activity change, negative = inhibition [13] -5.86% [at 4.27 µM] | activity change, negative = inhibition [14] -9.13% [at 3.26 µM] | max response [15] -1.09% | activation [16] -3.85% [at 5 µM] | activation [17] -9.78% [at 5 µM] | activity change, negative = inhibition [18] -24.2% [at 5 µM]

COCCn1c(=O)c(CCc2ccccc2)nc2cnc(N(C)C)nc21
inactive: Potency [1] > 11.4 µM | activity change, negative = inhibition [2] -26.9% | activity change, negative = inhibition [3] 3.37% | outcome [4] | Potency [5] > 9.22 µM | Potency [6] > 46 µM | Potency [19]

CCCCCC/C=C\CCCCCCCC(=O)O
inactive: outcome [8] | outcome [9] | Potency [10] | outcome [11] | outcome [12] | Potency [13] | outcome [14] | max response [15] 0.217% | outcome [16] | Potency [17] | outcome [18]

O=c1c(CCc2ccccc2)nc2cnc(N3CCNCC3)nc2n1Cc1cccs1
inactive: activity change, negative = inhibition [2] 7.64% | activity change, negative = inhibition [3] 3.16% | Potency [5] > 9.22 µM | Potency [7] | Potency [20] | Potency [19]

O=c1c(-c2ccccc2)nc2cncnc2n1Cc1ccccc1
inactive: activity change, negative = inhibition [2] -16.6% | activity change, negative = inhibition [3] -1.09% | outcome [4] | Potency [5] > 9.22 µM | Potency [6] > 46 µM | Potency [7] | Potency [19]

O=Cc1ccccc1O
inactive: outcome [8] | outcome [9] | Potency [10] | outcome [11] | outcome [12] | Potency [13] | outcome [14] | max response [15] 1.96% | outcome [16] | Potency [17] | outcome [18]

O=C(/C=C/c1ccc(O)c(O)c1)O[C@@H]1CC(C(=O)O)=C[C@@H](O)[C@H]1O
inactive: outcome [8] | outcome [9] | Potency [10] | outcome [11] | outcome [12] | Potency [13] | outcome [14] | max response [15] 4.08% | outcome [16] | Potency [17] | outcome [18]

CC(C)=CCCC(C)=CCCC(C)=CCCC=C(C)CCC=C(C)CCC=C(C)C
inactive: outcome [8] | outcome [9] | Potency [10] | outcome [11] | outcome [12] | Potency [13] | outcome [14] | max response [15] -1.5% | outcome [16] | Potency [17] | outcome [18]

— PubChem BioAssay (NCATS)
